# Laboratory results published in PubChem BioAssay (Tox21).
# Values joined by “and” are separate entries in the source; they are usually repeats but may differ in a detail not shown here. Equal entries are not always repeated. Inconclusive results are not listed. Where a call stands in place of a potency, no number is given. Some structures have more than one record in an assay (separate samples or runs), and their calls can disagree. Active and inactive are the calls of the source. Unless noted, calls follow the shape of the dose curve; as a rule, active = well fitted curve in the direction sought with a large enough effect in the repeat runs; inconclusive = weak or mixed curves; inactive = no such curve, though single readings can be large; an effect the other way counts as inactive or inconclusive.
# Assays:
# [1] = molecular target: Luciferin 4-monooxygenase (Photinus pyralis) (UniProt P08659); assay: qHTS assay to identify small molecule inhibitors of firefly luciferase (AID 1224835); also: nearly all actives have a fitted effect of over 25% in size
# Sequence of Luciferin 4-monooxygenase (Photinus pyralis) (P08659 whole entry, looked up): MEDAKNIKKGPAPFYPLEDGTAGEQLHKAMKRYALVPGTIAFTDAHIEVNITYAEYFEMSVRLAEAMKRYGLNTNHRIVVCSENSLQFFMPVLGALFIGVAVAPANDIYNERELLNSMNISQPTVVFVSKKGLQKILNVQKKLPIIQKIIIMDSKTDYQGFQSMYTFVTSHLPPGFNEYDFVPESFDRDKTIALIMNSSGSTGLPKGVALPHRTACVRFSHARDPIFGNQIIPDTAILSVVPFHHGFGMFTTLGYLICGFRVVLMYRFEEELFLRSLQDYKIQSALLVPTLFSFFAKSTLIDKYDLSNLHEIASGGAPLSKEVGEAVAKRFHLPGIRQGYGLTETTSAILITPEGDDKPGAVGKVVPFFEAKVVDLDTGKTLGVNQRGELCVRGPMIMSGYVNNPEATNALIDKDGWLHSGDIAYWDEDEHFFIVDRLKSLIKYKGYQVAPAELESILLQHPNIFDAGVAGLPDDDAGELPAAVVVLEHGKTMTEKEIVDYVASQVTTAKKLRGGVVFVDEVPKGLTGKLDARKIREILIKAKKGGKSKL
# Summary of the method: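 Biochemical qHTS: compounds run as interplate titrations against purified firefly enzyme, with D-luciferin and ATP each at its KM concentration. Light output recorded by CCD imaging.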
# [2] = qHTS assay to identify small molecule agonists of the constitutive androstane receptor (CAR) signaling pathway - cell viability counter screen (AID 1224836); also: nearly all actives have a fitted effect of over 45% in size
# Summary of the method: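 23 h treatment, 37 C, 5% CO2. Cell line: HepG2 stably expressing hCAR with a CYP2B6-2.2kb construct. Co-treatment: PK11195, 0.75 uM final. Read-out: CellTiter-Fluor fluorescence intensity.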
# [3] = qHTS assay to identify small molecule antagonists of the constitutive androstane receptor (CAR) signaling pathway - cell viability counter screen (AID 1224837); also: nearly all actives have a fitted effect of over 45% in size
# Summary of the method: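 HepG2-CYP2B6-hCAR cells, 2500/well, 4 hr pre-incubation; compound titration, 15 conc.; CITCO 50 nM final; 23 hr, 37 C/5% CO2; CellTiter-Fluor, fluorescence intensity.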
# [4] = molecular target: Nuclear receptor subfamily 1 group I member 3 (Homo sapiens) (UniProt Q14994); assay: qHTS assay to identify small molecule antagonists of the constitutive androstane receptor (CAR) signaling pathway (AID 1224838);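 also: HepG2 cells stably expressing hCAR with CYP2B6 luciferase reporter stimulated by CITCO; nearly all actives have a fitted effect of over 40% in size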
# Sequence of Nuclear receptor subfamily 1 group I member 3 (Homo sapiens) (Q14994 whole entry, looked up): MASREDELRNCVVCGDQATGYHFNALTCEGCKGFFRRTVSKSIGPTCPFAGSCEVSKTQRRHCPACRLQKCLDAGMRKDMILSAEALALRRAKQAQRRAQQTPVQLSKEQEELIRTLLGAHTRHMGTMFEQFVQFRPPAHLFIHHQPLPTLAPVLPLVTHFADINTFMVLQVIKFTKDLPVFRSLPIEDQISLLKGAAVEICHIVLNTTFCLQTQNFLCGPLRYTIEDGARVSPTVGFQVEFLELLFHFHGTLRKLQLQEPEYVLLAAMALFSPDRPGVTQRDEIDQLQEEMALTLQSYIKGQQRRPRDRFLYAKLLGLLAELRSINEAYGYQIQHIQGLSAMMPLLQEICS
# Summary of the method: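 HepG2-CYP2B6-hCAR cells; 4 h pre-incubation; cpd (15 conc) + CITCO 50 nM final; 24 h, 37 C/5% CO2; ONE-Glo, luminescence.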
# [5] = molecular target: Nuclear receptor subfamily 1 group I member 3 (Homo sapiens) (UniProt Q14994); assay: qHTS assay to identify small molecule agonists of the constitutive androstane receptor (CAR) signaling pathway (AID 1224839); also: nearly all actives have a fitted effect of over 15% in size
# Summary of the method: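 Compounds tested at 15 concentrations on HepG2 cells stably harbouring hCAR and CYP2B6-2.2kb reporter constructs, co-treated with PK11195 (0.75 uM final), 24 h at 37 C; luminescent reporter signal quantified.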
# [6] = qHTS assay to identify small molecule antagonists of the estrogen related receptor signaling pathway with the pleiotropic PPARgamma coactivator (PGC) from Tox21 10K library - cell viability counter screen (AID 1224840; active = well fitted cell-killing curve with a large enough effect in the repeat runs, not every such curve was filed as active; also: nearly all actives have a fitted effect of over 40% in size)
# Summary of the method: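 PGC/ERR cells, 2,000/well; 6 h pre-incubation 37 C/5% CO2; cpd in DMSO via pin tool; 17.5 h 37 C; CellTiter-Fluor, 30 min; fluorescence.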
# [7] = molecular target: Thyrotropin receptor (Homo sapiens) (UniProt P16473); assay: qHTS assay to identify small molecule agonists of the thyroid stimulating hormone receptor (TSHR) signaling pathway (AID 1224843; calls by dose curve; also: nearly all actives have a fitted effect of over 45% in size)
# Sequence of Thyrotropin receptor (Homo sapiens) (P16473 whole entry, looked up): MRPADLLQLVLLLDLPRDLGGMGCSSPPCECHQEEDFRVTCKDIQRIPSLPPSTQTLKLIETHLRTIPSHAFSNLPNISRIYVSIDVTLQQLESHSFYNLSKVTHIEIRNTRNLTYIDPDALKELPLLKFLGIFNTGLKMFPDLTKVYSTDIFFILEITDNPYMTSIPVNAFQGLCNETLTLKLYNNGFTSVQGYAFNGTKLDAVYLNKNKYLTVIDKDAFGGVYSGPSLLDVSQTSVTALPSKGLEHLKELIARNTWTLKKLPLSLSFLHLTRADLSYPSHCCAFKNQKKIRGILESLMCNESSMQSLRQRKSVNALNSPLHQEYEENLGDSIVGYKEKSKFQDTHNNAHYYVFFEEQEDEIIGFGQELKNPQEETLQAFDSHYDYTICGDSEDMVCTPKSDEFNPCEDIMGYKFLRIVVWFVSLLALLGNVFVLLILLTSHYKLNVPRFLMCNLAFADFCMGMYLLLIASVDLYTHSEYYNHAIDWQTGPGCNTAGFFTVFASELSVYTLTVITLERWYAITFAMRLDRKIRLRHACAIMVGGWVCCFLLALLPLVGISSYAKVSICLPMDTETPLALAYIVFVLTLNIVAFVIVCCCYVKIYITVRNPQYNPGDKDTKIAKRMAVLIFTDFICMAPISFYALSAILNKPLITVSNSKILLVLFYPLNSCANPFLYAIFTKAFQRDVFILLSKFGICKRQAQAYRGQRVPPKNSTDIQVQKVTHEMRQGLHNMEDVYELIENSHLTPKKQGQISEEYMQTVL
# Summary of the method: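 TSHR-HEK293 cells in agonist mode, 30 min room-temperature step, then cAMP measured by competitive HTRF (cAMP-d2 with anti-cAMP cryptate) after 1 h at room temperature. Tested at 15 concentrations in triplicate.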
# [8] = qHTS assay to identify small molecule agonists of the hypoxia (HIF-1) signaling pathway - cell viability counter screen (AID 1224844; calls by dose curve; also: nearly all actives have a fitted effect of over 50% in size)
# Summary of the method: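 ME-180 HRE-bla cells, 2,000/well, 0.5% dialyzed FBS; 5 hr settle, 17 hr compound at 37C/5% CO2; CCF4-AM reporter read first, then CellTiter-Glo luminescence after 30 min RT.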
# Potency is read from the fitted curve at half-maximal effect.
Structure (SMILES),Potency [1],Potency [2],Potency [3],Potency [4],Potency [5],Potency [6],Potency [7],Potency [8]
Nc1ccccc1C(=O)OCC(O)CO (configuration not stated),inactive,inactive,inactive,inactive,inactive,inactive,inactive,inactive
CN1C[C@H](C(=O)N[C@]2(C)O[C@@]3(O)[C@@H]4CCCN4C(=O)[C@H](Cc4ccccc4)N3C2=O)C=C2c3cccc4[nH]cc(c34)C[C@H]21,40.1 µM (active),inactive,inactive,inactive,inactive,inactive,,24.7 µM (active) and 14.4 µM (active)
CN(C1CCCCC1)C1CCCCC1,inactive,inactive,inactive,inactive,inactive,inactive,inactive,inactive
CCC(C)(C)O,inactive,inactive,inactive,inactive,inactive,inactive,inactive,inactive
Cc1nnc(-c2ccccc2)c(=O)n1N,inactive,inactive,inactive,inactive,inactive,inactive,inactive,inactive
CC(Cc1ccccc1)NCc1ccccc1Cl (configuration not stated),inactive,inactive,inactive,inactive,26.6 µM (active),inactive,inactive,inactive
CC(C)C1(C)N=C(c2ncccc2C(=O)O)NC1=O (configuration not stated),inactive,inactive,inactive,inactive,inactive,inactive,inactive,inactive
O=C(N/N=C/c1ccc([N+](=O)[O-])o1)c1cc([N+](=O)[O-])cc([N+](=O)[O-])c1O,21.9 µM (active),11.9 µM (active),10.6 µM (active),inactive,15 µM (active),11.9 µM (active),inactive,inactive
O=C(O)C(F)(F)C(F)(F)C(F)(F)C(F)(F)C(F)(F)F,inactive,inactive,inactive,inactive,inactive,inactive,inactive,inactive
CCOc1cccc(C2(N3CCN(c4ccccc4)CC3)CCC(C)CC2)c1 (configuration not stated),inactive,inactive,inactive,inactive,inactive,inactive,inactive,inactive
CCCN(CCC)c1c([N+](=O)[O-])cc(C(C)C)cc1[N+](=O)[O-],inactive,inactive,inactive,inactive and 1 nM (active),33.6 µM (active) and inactive,inactive,6.71 µM (active) and 12.2 µM (active),inactive
NC(=O)CF,inactive,inactive,inactive,inactive,inactive,inactive,inactive,inactive
NCCc1cc(O)c(O)cc1O,inactive,inactive,inactive,inactive,inactive,inactive,,inactive
COC1CC(=C(c2cccs2)c2cccs2)C[N+](C)(C)C1 (configuration not stated),inactive,inactive,inactive,inactive,inactive,inactive,inactive,inactive
C=CC(=O)NC(C)(C)CC(C)=O,inactive,inactive,inactive,inactive,inactive,inactive,,inactive
CC(C)c1ccc(OP(=O)(Oc2ccc(C(C)C)cc2)Oc2ccc(C(C)C)cc2)cc1,inactive,inactive,inactive,inactive,30.9 µM (active) and 27.3 µM (active) and 48.5 µM (active),inactive,13.8 µM (active) and 15.4 µM (active) and 13.7 µM (active),inactive
CC[N+]1(CCOC(=O)C(O)(c2ccccc2)c2ccccc2)CCCCC1,inactive,inactive,inactive,inactive,inactive,inactive,inactive,inactive
OCCCl,inactive,inactive,inactive,inactive,inactive,inactive,,inactive
CCC1(CCC(C)C)C(=O)NC(=O)NC1=O,inactive,inactive,inactive,inactive,inactive,inactive,,inactive
C[C@H]1O[C@H](OC2[C@@H](O)[C@@H](O)C(O)[C@H](O)[C@H]2O)[C@@H](N)C[C@@H]1N=C(N)C(=O)O (some centres not stated),inactive,inactive,inactive,inactive,inactive,inactive,inactive,inactive
COC(=O)Cc1ccccc1,inactive,inactive,inactive,inactive,inactive,inactive,,inactive
COc1cc(CC#N)cc(OC)c1OC,inactive,inactive,inactive,inactive,inactive,inactive,inactive,inactive
CCCCCBr,inactive,inactive,inactive,inactive,inactive,inactive,inactive,inactive
C=CC(=O)OCC,inactive,inactive,inactive,inactive,inactive,inactive,,inactive
CC(C)CCON=O,inactive,inactive,inactive,inactive,inactive,inactive,inactive,inactive
CCc1ccccc1N,inactive,inactive,inactive,inactive,inactive,inactive,inactive,inactive
FC(Cl)(Cl)C(F)(Cl)Cl,inactive,inactive,inactive,inactive,inactive,inactive,inactive,inactive
N#CC(C#N)=Cc1ccc(O)c(O)c1,inactive,inactive,inactive,inactive,inactive,inactive,inactive,inactive
